{"source": "PubChem BioAssay AID1159606", "about": "(Sanford-Burnham Center for Chemical Genomics, 2016)", "note": "About 7,300 (2%) of roughly 360,000 compounds were called active. This is one part of a sample in which actives are shown more often than they occur. Cut-off read from the data, not from the text of the source: active = inhibition above about 50%; inactive = the rest.", "data": [{"assay": "blockers of TWEAK-induced Fn14 reporter activity – luciferase reporter cells, uHTS, primary screen (AID 1159606)", "conditions": "TWEAK-stimulated Fn14 reporter cells, luciferase luminescence, 8 h; at 10 µM; hits give high values", "values": [{"smiles": "COC(=O)c1c(-c2ccc(C)cc2)csc1N", "inhibition": "-2.01% (inactive)"}, {"smiles": "CC(C)NC(=O)N1Cc2cc(C(=O)NCC(F)(F)F)nc(-c3cccc(-c4cc5ccccc5o4)c3)c2[C@@H]1CCO", "inhibition": "37.6% (inactive)"}, {"smiles": "COCc1ccc(C(=O)NC2CC(C)(C)Cc3c2cnn3-c2ccc(C)cc2)o1", "note": "(configuration not stated)", "inhibition": "3.46% (inactive)"}, {"smiles": "O=C1CCCCC1Sc1ccc(Cl)cc1[N+](=O)[O-]", "note": "(configuration not stated)", "inhibition": "5.84% (inactive)"}, {"smiles": "CNC[C@H]1OCc2cnnn2CCCC(=O)N([C@H](C)CO)C[C@@H]1C", "inhibition": "-13.2% (inactive)"}, {"smiles": "Cc1ccc(-n2c(SCC(=O)N3c4ccccc4Sc4ccccc43)nnc2-c2ccncc2)cc1", "inhibition": "20.4% (inactive)"}, {"smiles": "Cc1ccccc1Cn1nc(C)c(NC(=O)C(F)(F)F)c1C", "inhibition": "-0.38% (inactive)"}, {"smiles": "COc1ccc(C(C#N)Nc2ccccc2C)cc1", "note": "(configuration not stated)", "inhibition": "-0.99% (inactive)"}, {"smiles": "Cc1onc(-c2ccccc2)c1-c1nnc(COC(=O)c2ccc(N(C)C)cc2)o1", "inhibition": "54.4% (active)"}, {"smiles": "CCOC(=O)C1=CC[C@@H](c2ccccc2)N(S(=O)(=O)c2ccc(C)cc2)[C@H]1c1cccc(OC)c1", "inhibition": "3.81% (inactive)"}, {"smiles": "CCOC(=O)c1c(N=CN(C)C)c(C#N)c2n1CCCC2", "inhibition": "-13.8% (inactive)"}, {"smiles": "Cc1cc(C)cc(NC(=O)N2CCCCCCC2)c1", "inhibition": "-11.9% (inactive)"}, {"smiles": "FC(F)(F)C1CCCN(c2nsc3ccccc23)C1", "note": "(configuration not stated)", "inhibition": "7.5% (inactive)"}, {"smiles": "CN(C)NC(=O)c1csnc1-c1c(Cl)cccc1Cl", "inhibition": "4.17% (inactive)"}, {"smiles": "Fc1ccc2nc(-c3ccccc3)nc(SCc3nnc(-c4ccccc4)o3)c2c1", "inhibition": "1.42% (inactive)"}, {"smiles": "Cc1nccn1-c1ccc(NC(=O)[C@H]2O[C@@H](n3ccc(=O)[nH]c3=O)[C@H](O)[C@@H]2O)cc1", "inhibition": "-4.03% (inactive)"}, {"smiles": "COc1ccc(C2CC(=O)C=C(NCC3CCCO3)C2)cc1", "note": "(configuration not stated)", "inhibition": "-25.7% (inactive)"}, {"smiles": "CC(C)=CC(=O)Nc1nnc(-c2ccc(F)cc2)s1", "inhibition": "-55.7% (inactive)"}, {"smiles": "Brc1ccc2ncnc(NCc3cccnc3)c2c1", "inhibition": "62.2% (active)"}, {"smiles": "COc1ccc(Oc2cn[nH]c2-c2ccc(OC)cc2O)cc1", "inhibition": "-3.87% (inactive)"}, {"smiles": "Cn1cnc2c1c(=O)n(Cc1c(Cl)cccc1Cl)c(=O)n2C", "inhibition": "-7.11% (inactive)"}, {"smiles": "CCN(CC)CCNC(=O)c1ccc(NS(=O)(=O)c2ccc3c(c2)OCCO3)cc1", "inhibition": "2.79% (inactive)"}, {"smiles": "CCOc1cc(/C=C(/C#N)c2ccc(Cl)cc2)cc(Cl)c1OCC(=O)O", "inhibition": "83.5% (active)"}, {"smiles": "CCOC(=O)c1cc2cc(OC)ccc2n1C1CCN(C)CC1", "inhibition": "-7.56% (inactive)"}, {"smiles": "c1ccc(CNc2ncnc3[nH]ncc23)cc1", "inhibition": "2.58% (inactive)"}, {"smiles": "O=C(Nc1nc2ccccc2s1)c1ccc2c(c1)OCO2", "inhibition": "83.7% (active)"}, {"smiles": "COc1ccc(C(=O)N2CCCCC2c2cc(C(=O)Nc3ccccc3)no2)cc1", "note": "(configuration not stated)", "inhibition": "-7.61% (inactive)"}, {"smiles": "COc1cncc(-c2cnc3sc(NCCc4ccccn4)nn23)c1", "inhibition": "64.8% (active)"}, {"smiles": "Fc1ccc2[nH]c3c(N4CCSCC4)ncnc3c2c1", "inhibition": "77.1% (active)"}, {"smiles": "Cc1c(Cl)c([N+](=O)[O-])nn1CC(=O)NCC1CCCO1", "note": "(configuration not stated)", "inhibition": "12.8% (inactive)"}, {"smiles": "CN(C)c1nc(N)nc(CSc2nnnn2-c2cccc3ccccc23)n1", "inhibition": "-0.11% (inactive)"}, {"smiles": "O=C(CNc1ccccc1N1CCCC1=O)Nc1cc(Cl)ccc1-n1cncn1", "inhibition": "2.85% (inactive)"}, {"smiles": "CCCCN(CC)C(=O)C1CCCN(S(=O)(=O)c2cccc3nsnc23)C1", "note": "(configuration not stated)", "inhibition": "-6.36% (inactive)"}, {"smiles": "COc1ccc(OC)c(NC(=O)c2ccc3c(c2)CCN3S(C)(=O)=O)c1", "inhibition": "-3.45% (inactive)"}, {"smiles": "O=C(CCc1ccc(S(=O)(=O)NC2CCCCC2)cc1)NCc1ccccc1", "inhibition": "1.8% (inactive)"}, {"smiles": "CC1Cc2[nH][nH]c(=O)c2C(C2CCCC2)O1", "note": "(configuration not stated)", "inhibition": "-6.62% (inactive)"}, {"smiles": "O=C(c1ccc(F)cc1)n1c(=S)nc2ccccn21", "inhibition": "78.2% (active)"}, {"smiles": "CSc1nnc(SCc2nc3sc(C(=O)O)c(C)c3c(=O)[nH]2)s1", "inhibition": "15.4% (inactive)"}, {"smiles": "c1cc(-c2ccc3[nH]ccc3c2)n2ccnc2c1", "inhibition": "-2.85% (inactive)"}, {"smiles": "O=C(CCCl)Nc1ccc(S(=O)(=O)NCc2ccco2)cc1", "inhibition": "13% (inactive)"}, {"smiles": "CN(C)C1CN(Cc2cn(Cc3ccccc3)nn2)S(=O)(=O)C1", "note": "(configuration not stated)", "inhibition": "7.88% (inactive)"}, {"smiles": "CC1CCC(NC(=O)CN(C)S(=O)(=O)c2ccc3c(c2)c(=O)n(C)c(=O)n3C)CC1", "note": "(configuration not stated)", "inhibition": "-18.7% (inactive)"}, {"smiles": "CCNc1nc(SCCOc2ccccc2)nc(N(C)C)n1", "inhibition": "-28.5% (inactive)"}, {"smiles": "O=C(NNC(=O)c1cccc(S(=O)(=O)Nc2ccc(Cl)cc2)c1)c1ccc(=O)[nH]c1", "inhibition": "12.3% (inactive)"}, {"smiles": "O=C(/C=C/c1cn(-c2ccccc2)nc1-c1ccc2c(c1)OCCO2)NCCCN1CCOCC1", "inhibition": "-1.36% (inactive)"}, {"smiles": "O=C(NC1CCCC1)C1c2ccccc2OCC(=O)N1Cc1ccccc1", "note": "(configuration not stated)", "inhibition": "2.4% (inactive)"}, {"smiles": "Cc1cc(-c2nnc(SCC(=O)Nc3ccc(F)cc3)n2N)n[nH]1", "inhibition": "1.35% (inactive)"}, {"smiles": "Cc1ccc2cc3cc(C(=O)N4CCCCCC4)oc3nc2c1", "inhibition": "50.1% (active)"}, {"smiles": "CN(C(=O)c1cccc(OC2CCN(S(=O)(=O)N(C)C)CC2)c1)C1CCOC1", "note": "(configuration not stated)", "inhibition": "-26.3% (inactive)"}, {"smiles": "CCc1nc2c(OCC(N)=O)cccn2c1N(C)C(=O)c1ccc(OC)cc1", "inhibition": "-0.65% (inactive)"}, {"smiles": "CC(OC(=O)c1ccc2ccccc2n1)C(=O)c1ccccc1", "note": "(configuration not stated)", "inhibition": "-11.2% (inactive)"}, {"smiles": "CCOC(=O)/C(=C\\c1ccc([N+](=O)[O-])cc1)C(=O)c1cc(C(C)=O)c(Nc2ccccc2)s1", "inhibition": "104% (active)"}, {"smiles": "O=C(C[C@H]1C[C@H](C(=O)N2CCOCC2)[C@@]2(CCC3CCCC3)c3[nH]c4ccc(Cl)cc4c3CCN2C1=O)NCc1ccco1", "inhibition": "32.8% (inactive)"}, {"smiles": "Cc1ccc(C)c(NC(=O)CSc2nc3c(oc4ccccc43)c(=O)n2-c2ccccc2)c1", "inhibition": "25.1% (inactive)"}, {"smiles": "CCOC(=O)CCc1c(C)c2ccc(OCc3nn[nH]n3)c(C)c2oc1=O", "inhibition": "11.4% (inactive)"}, {"smiles": "CN(C)CCCNC(=O)c1cc(C(=O)Cc2ccc(Cl)cc2)c[nH]1", "inhibition": "5.27% (inactive)"}, {"smiles": "CC(=O)Nc1cccc(-c2cc(NC=O)c3ncc(-c4ccc(F)c(Cl)c4)n3c2)c1", "inhibition": "82.2% (active)"}, {"smiles": "CC1(C)C2CC[C@]3(C)C(CC=C4[C@@H]5C[C@@](C)(CO)CC[C@]5(C(=O)O)CC[C@]43C)[C@@]2(C)CC[C@@H]1O", "note": "(some centres not stated)", "inhibition": "-12.1% (inactive)"}, {"smiles": "Cc1cccc(N2C(=O)c3ccc(C(=O)Nc4cccc(C(=O)O)c4)cc3C2=O)c1", "inhibition": "8.83% (inactive)"}, {"smiles": "S=c1[nH]nc(-c2cccnc2)n1/N=C/C(Cl)=C\\c1ccccc1", "inhibition": "55.4% (active)"}, {"smiles": "COC(=O)CSc1ncnc2c1cnn2-c1ccc(C)cc1C", "inhibition": "-11.2% (inactive)"}, {"smiles": "COc1ccc(Nc2ncc(F)c(N3CCOCC3)n2)cc1", "inhibition": "60.1% (active)"}]}]}
